Compounds with a hit are over-represented: about 11% of the library has one in this group of screens.
USP30 block – blocks human USP30 ubiquitin-rhodamine cleavage. purified USP30, Ub-rhodamine cleavage fluorescence. inhibition, % at 25 µM. actives 5.3% (n = 47,000)
USP28 inh – inhibitors of human USP28 deubiquitinase. Q96RU2. purified USP28, Ub-rhodamine cleavage fluorescence, 30 min. inhibition, % at 25 µM. actives 3% (n = 47,000). AID 1645857
USP17 block – blocks human USP17 ubiquitin-rhodamine cleavage | purified USP17, Ub-rhodamine cleavage fluorescence, 3 h | A8MUK1 | inhibition, % at 50 µM | actives 6.5% (n = 47,000) | AID 1645855
OTUD3 inh – inhibitors of human OTUD3 deubiquitinase; purified OTUD3, Ub-rhodamine fluorescence, 2 h; inhibition, % at 25 µM; AID 1645858; actives 0.7% (n = 47,000)
Target sequence (Q5T2D3 whole entry, looked up): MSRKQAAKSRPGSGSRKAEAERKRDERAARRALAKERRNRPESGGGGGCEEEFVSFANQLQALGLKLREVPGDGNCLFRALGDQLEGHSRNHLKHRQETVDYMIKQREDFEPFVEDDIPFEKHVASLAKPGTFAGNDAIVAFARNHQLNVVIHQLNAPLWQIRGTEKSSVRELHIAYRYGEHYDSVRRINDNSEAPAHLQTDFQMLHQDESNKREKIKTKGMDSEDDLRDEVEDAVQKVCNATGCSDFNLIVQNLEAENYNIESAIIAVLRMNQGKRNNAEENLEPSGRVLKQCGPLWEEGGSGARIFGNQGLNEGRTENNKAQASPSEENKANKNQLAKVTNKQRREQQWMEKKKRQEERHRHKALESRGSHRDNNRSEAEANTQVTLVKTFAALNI
* hit, by the source's call; i = inactive; . = not tested or not shown. Cut-off read from the data, not from the text of the source: active = inhibition above about 30%; inactive = the rest.

SMILES	USP30 block	USP28 inh	USP17 block	OTUD3 inh
Cc1cc(F)ccc1NC(=O)NC(C)(C(F)(F)F)C(F)(F)F	20	6	20	10
Cn1cnnc1Sc1ncnc(N)c1[N+](=O)[O-]	34*	9	3	28
COc1cccc(CC(=O)NC2CCN(c3ccc(F)cc3)C2=O)c1 (stereo not drawn)	-36	-8	.	-13
Cc1cc(C)n(C(C)CC(=O)N2CCc3nc4sccc4c(=O)n3CC2)n1 (stereo not drawn)	-1	-9	-7	-11
Cn1c(SCc2ccc(C(C)(C)C)cc2)nc(-c2ccccc2)c1-c1ccccc1	34*	12	19	21
COc1cc(-c2nc3sc4c(c3c(=O)[nH]2)CCCC4)cc(OC)c1O	-183	-24	2	-62
O=C(Nc1ccc(C(F)(F)F)cc1)C1CC(=O)N(c2ccc3c(c2)OCCO3)C1 (stereo not drawn)	34*	19	35*	12
CCNC(=O)OC1CN(C(=O)C2CCC2)CCC(=O)N(C)c2ccccc21 (stereo not drawn)	-5	0	1	0
Cn1cc(-c2nc(-c3ccccn3)no2)c(=O)c2cc(F)c(N3CCCCC3)cc21	6	1	4	0
O=C(COC(=O)c1sc2ccccc2c1Cl)Nc1ccc(F)cc1	25	8	2	8
Cc1ccc(C2/C(=C(\O)c3ccc(F)cc3)C(=O)C(=O)N2c2nc3ccc(F)cc3s2)cc1 (stereo not drawn)	1	10	.	-4
CCc1nc(N2CCCC2=O)sc1C(=O)Nc1cccc(C(C)=O)c1	14	52*	12	8
CC(C)n1nnc2cc(S(=O)(=O)N3CCCC(C(=O)NCCc4ccco4)C3)ccc21 (stereo not drawn)	-30	7	42*	4
O=C(CC(C(=O)Nc1ccc2c(c1)OCO2)C(=O)c1ccccc1)Nc1ccc(Cl)cc1F (stereo not drawn)	59*	19	34*	25
COc1ccc2c(c1)CCc1c-2n[nH]c1C(=O)Nc1cc(C)on1	55*	34*	33*	17
CCC1=C(c2ccc(C)cc2)S(=O)(=O)NC1=NCC(=O)NCCC1=CCCCC1	0	1	-5	5
COc1ccc(CC(=O)Nc2ccc3nc(C)sc3c2)cc1S(=O)(=O)N1CCOCC1	-14	-1	-7	-2
CCOC(=O)c1ccc(NC(=O)Cn2c(=O)n(CC(=O)NCc3ccco3)c(=O)c3ccccc32)cc1	59*	28	41*	17
COc1ccccc1CNC(=O)c1cc(C2CC2)nc2c1cnn2C(C)C	-40	-11	-25	-8
C[C@@H]1C[C@H](C)CN([C@H]2CS(=O)(=O)C[C@@H]2S(=O)(=O)c2ccc(Cl)cc2)C1	9	4	2	7
CC(=O)N[C@]1(C)C[C@@H](Cc2ccccc2)O[C@H]2[C@H](O)C(C)=CC[C@H]21	-4	-11	-42	-5
O=C(c1cc2c(s1)-c1ccsc1CC2)N1CCCCCC1	46*	23	38*	27
COc1ccc(C2c3[nH]c4ccccc4c3C[C@H]3C(=O)N(CCCN4CCOCC4)CC(=O)N23)cc1 (stereo partly drawn)	-90	-24	-28	-28
CCc1ccc(NC(=O)CN=C2NS(=O)(=O)C(c3ccc(CC)cc3)=C2C)cc1	23	22	58*	8
Cc1ccc(C(=O)NCc2noc(C3CCCC3)n2)c(C)c1	8	7	6	7
SMILES	USP30 block	USP28 inh	USP17 block	OTUD3 inh
Cc1ccc(C(=O)Nc2nccnc2C(=O)NCc2ccccc2F)cc1	-9	-2	23	-7
CCn1c(-c2cc(NC(=O)c3cnccn3)n[nH]2)cc2ccc(OC)cc21	-24	-3	-15	-10
CC1=C(C(=O)Nc2ccccc2C)C(c2ccccc2OCc2ccccc2Cl)n2ncnc2N1 (stereo not drawn)	-2	-1	5	2
CC(C)OCc1ncn2c1CN(C(=O)c1ccc(F)cc1)CCC2	1	-13	-10	-4
Cc1cc(C)nc(NC(=O)c2c(C)nc3sccn23)c1	.	.	31*	5
NC(=O)CSc1nnc2ccc(-c3ccc4c(c3)OCO4)nn12	2	0	4	3
Cc1ccc(Nc2nccc(C3CCN(C(=O)c4cccnc4)C3)n2)nc1 (stereo not drawn)	-151	-1	-2	0
NC(=O)c1cccc(NS(=O)(=O)c2ccccc2)c1	-1	-15	-9	0
COc1ccc(-n2ccc3nc(N4CCCCC4)ncc3c2=O)cc1	7	-4	5	2
Cc1ccc2[nH]c3c(=O)n(CC4CCCO4)cnc3c2c1 (stereo not drawn)	44*	-4	68*	3
COc1cccc(C(=O)Oc2ccc3c(=O)c(-c4ccc(OC)c(OC)c4)coc3c2)c1	12	-4	79*	-6
O=C(c1csc2c1CCCC2)N1CCN(C(c2ccccc2)c2ccccc2)CC1	31*	3	2	13
COc1cccc(C(=O)N2CCN(c3ncnc4c3nnn4Cc3ccccc3)CC2)c1	35*	33*	19	20
CC(=O)Nc1cc(-c2cccc(O)c2)cn2c(-c3cnn(C)c3)cnc12	36*	13	61*	-1
COc1ccc2[nH]c3c(c2c1)CCN1C(=O)N(c2ccccc2C(=O)NCCc2ccc(F)cc2)C(=O)[C@]31C	4	4	10	5
Cc1nc(SCC(=O)Nc2ccc(Cl)c(Cl)c2)c2oc3ccccc3c2n1	9	3	12	6
C=C1CCC[C@]2(C)C[C@H]3OC(=O)C(CN(C)Cc4ccccc4)[C@H]3CC12 (stereo partly drawn)	30*	22	16	22
CNC(=O)NC(=O)CSc1nnc(-c2ccc(Cl)cc2)o1	7	0	33*	-1
CCc1ccccc1NC(=O)Cc1nc(-c2ccc(OC)cc2)no1	17	-1	6	12
Cc1cc(N2CCC(NC(=O)NCc3ccc(F)cc3)C2=O)ccc1F (stereo not drawn)	12	3	70*	8
O=C(NCc1ccc2c(c1)OCO2)c1cc2occc2c(Nc2ccc(F)cc2)n1	1	-5	25	-15
O=C(Cc1ccccc1F)N1CCC2(CC1)CC1(CO2)Nc2ccccc2-n2cccc21 (stereo not drawn)	-17	1	53*	2
CC(=O)c1ccc(N2C(=O)N(CC(=O)c3ccc(Cl)cc3)c3ccccc3S2(=O)=O)cc1	4	6	-1	1
CC1(C)CC2CC(C)(CN2Cc2c(O)ccc3ccccc23)C1 (stereo not drawn)	-24	1	57*	-3

Screening data deposited in PubChem BioAssay by Buhrlage Lab, Dana-Farber Cancer Institute and Novartis Institutes for BioMedical Research (Cambridge, Mass).
